Compound activity from PubChem BioAssay.
ssDAF12 agonist: S. stercoralis DAF-12 activation, primary screen; HEK293 ssDAF-12/GRIP1 lit1-tk-luc reporter, luminescence; % of 3 µM dafachronic acid response; activation, % at 6.8 µM; actives 1% (n = 370,000);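 active = activation above the mean over all tested compounds plus 3 SD, cut at about 0.9% in these data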
hgDAF12 agonist: activates the H. glycines DAF-12 receptor ligand-binding domain | HEK293 GAL4-hgDAF12 UAS-luciferase reporter, agonist luminescence; normalized to butyrate control | activation, % at 6.8 µM | actives 1.8% (n = 370,000) | AID 687014;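 active = activation above a cutoff set at the mean of all screened compounds plus 3 SD, cut at about 10% in these data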
hcDAF-12 act: H. contortus DAF-12 activation, primary screen; HEK293 hcDAF-12 lit1-tk-luc reporter, luminescence; 0% DMSO, 100% Δ7-dafachronic acid; activation, % at 6.8 µM; actives 1.4% (n = 370,000); AID 652067;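 active = activation above the mean of all tested compounds plus 3 SD, cut at about 5.5% in these data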
DAX1 inh: blocks DAX1 repression of SF-1 activated StAR promoter; HEK293T StAR-luciferase reporter, SF-1/DAX-1 repression relief; inhibition, % at 6.8 µM; actives 1.1% (n = 370,000);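 active = inhibition above the mean over all tested compounds plus 3 SD, cut at about 3.6% in these data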;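 note: higher inhibition means more luminescence from relief of DAX-1 repression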
SMARCA2 act: SMARCA2 function activation, primary screen | MG213 cells, MMTV-luciferase reporter, dexamethasone, overnight | actives 1% (n = 370,000) | activation, % at 9.1 µM; in the data active = activation above about 7.8%
Numbers stand for hits; i = inactive; nt = no result given. Compounds with a hit are over-represented: about 4.2% of the library has one in this group of screens.

SMILES	ssDAF12 agonist	hgDAF12 agonist	hcDAF-12 act	DAX1 inh	SMARCA2 act
Cc1ccccc1OCc1nc2ccccc2n1C	i	11.0	i	i	i
CCOC(=O)[C@@]12CCCC=C1N(CCc1ccc(Cl)cc1)C(=O)[C@H]2CC(=O)N1CCN(C(=O)c2ccco2)CC1	i	i	i	i	i
O=C(Nc1ccccn1)c1ccc(S(=O)(=O)N2CCCCC2)cc1	i	i	i	3.8	i
COc1ccc(NC(=O)C2=C(C)NC(=S)NC2c2ccc(O)c(OC)c2)cc1 (stereo not drawn)	i	i	i	i	i
O=C(N/N=C\c1cccc(OC(=O)c2ccco2)c1)c1ccc2c(c1)OCO2	i	12.2	i	i	i
CCOC(=O)c1ccc2nc(Nc3nc4ccc(F)cc4s3)sc2c1	i	i	i	i	i
Cc1ccc(C(=O)Nc2ccc(N3CCCCC3)cc2)cc1	i	i	i	i	i
Nc1nc2c(ncn2[C@@H]2O[C@H](C(=O)NCCCc3ccccc3)[C@@H](O)[C@H]2O)c(=O)[nH]1	i	i	i	i	i
COc1cc(CCN(C(=O)c2cc3ccccc3[nH]2)C(C)c2nc3ccccc3[nH]2)cc(OC)c1 (stereo not drawn)	i	i	i	i	i
Cc1ccc(NC(=O)c2ccc(COc3ccccc3[N+](=O)[O-])o2)nc1	i	i	i	i	i
O=C1NC[C@H](CCCCN2C[C@H](Cc3ccc(O)cc3)N(CCc3ccc(O)cc3)C(=O)C2=O)N(CCc2ccc(O)cc2)C1=O	i	i	i	i	i
C=CCn1c(SCCOC)nc2c1c(=O)[nH]c(=O)n2C	i	i	6.5	i	i
C[C@@H](C(=O)N=c1sc2ccccc2n1C)N1C(=O)C2CC=CCC2C1=O (stereo partly drawn)	1.0	i	i	i	i
S=c1[nH]ccn1-c1c(Cl)cccc1Cl	i	i	6.5	i	i
COc1ccc(NC(=O)C[C@H]2C(=O)N(C3CCCCC3)C[C@@H]2C)cc1	i	i	i	i	i
Nc1nc2ccc(Cl)cc2cc1C(=O)NCc1ccccc1Br	i	i	i	i	i
COCCNC(=O)C1(C)CCCN(Cc2ccc(C)c3ccccc23)C1 (stereo not drawn)	i	i	i	i	i
Cc1c(Cl)cnc(NC(=O)COC(=O)c2cc3c(s2)CCC(C)C3)c1Cl (stereo not drawn)	1.4	i	i	i	i
COc1ccccc1N=Nc1c(O)[nH]c2ccc(Br)cc12	1.0	i	6.4	i	i
Cc1ccc(C(=O)N/N=C\c2sccc2C)cn1	i	i	i	i	i
Cn1cc(NC(=O)OCc2ccc(Cl)cc2)c(C(F)(F)F)n1	i	i	i	3.7	i
CCOCCCNc1nc2ccccc2[nH]1	i	i	i	i	i
O=S(=O)(Nc1ccc(O)c2ccccc12)c1cccs1	i	i	6.7	i	i
O=S(=O)(c1ccccc1)c1cnc(-c2cccnc2)nc1-c1ccc(Cl)c(Cl)c1	1.6	i	i	i	i
O=C(Nc1ccc(N2CCOCC2)c(Cl)c1)c1c(F)c(F)c(F)c(F)c1F	i	i	i	i	i
SMILES	ssDAF12 agonist	hgDAF12 agonist	hcDAF-12 act	DAX1 inh	SMARCA2 act
O=C(NCCS(=O)(=O)NCCCc1ccccc1)c1ccccc1	i	i	i	i	i
COc1cc(C(=O)NC2CCCCN(Cc3cccc(Cl)c3)C2=O)cc(OC)c1OC (stereo not drawn)	i	i	i	i	i
O=c1c(O)c(-c2ccc(O)c(O)c2)oc2cc(O)ccc12	i	i	i	i	i
COc1ccc(Nc2c3c(nc4ccccc24)CCC3)c(OC)c1	i	i	i	i	i
O=C(Nc1ccccn1)c1ccc(S(=O)(=O)N2CCCCCC2)cc1	i	i	i	4.3	i
O=C(CSc1nnc(-c2ccccc2)n1Cc1ccco1)Nc1ccc(Oc2ccccc2)cc1	i	i	i	i	i
Cc1cccc(OCC(=O)N/N=C/c2ccc3c(c2)OCO3)c1	1.2	i	i	i	i
C[C@@H](N)C(=O)N[C@H]1CCC2C3CC=C4C[C@@H](O)CC[C@]4(C)C3CC[C@@]21C (stereo partly drawn)	i	i	i	i	i
c1csc(-c2nnsc2-c2nc3ccccc3[nH]2)c1	1.4	i	i	i	i
CCN(CC)C(=O)CN(C#N)c1nc(C)cc(C)n1	i	i	i	i	i
CCn1c2ccc(F)cc2c2nc3ccccc3nc21	i	i	i	i	i
N#Cc1cccn1-c1nccc(-c2cccs2)n1	1.7	i	i	i	i
O=C(Nc1ccc2oc(=O)ccc2c1)c1ccccc1[N+](=O)[O-]	i	i	i	i	i
Cc1ccc(C(=O)NC2CCSC2=O)cc1 (stereo not drawn)	i	i	i	i	i
O=Cc1cccn1-c1cccnc1	i	i	i	i	7.9
CC(C)Sc1ccc(C(=O)Nc2ccc(F)cc2F)cn1	i	11.8	i	i	i
CC(NC(=O)CN1C(=O)NC2(CCCCCC2)C1=O)c1ccccc1Cl (stereo not drawn)	1.1	i	i	i	i
OC[C@@H](O)C(O)[C@@H](O)CO (stereo partly drawn)	i	i	i	i	i
CC(=O)[C@@H]1[C@@H](C(=O)c2ccc(F)cc2)[C@]2(C(=O)Nc3ccccc32)[C@H]2C=Cc3cc(F)ccc3N12	1.5	i	i	i	i
Cn1ccc2c(-c3ccc(C(N)=O)cc3)cc3c(c21)C1CCC3C1 (stereo not drawn)	i	i	i	i	i
COc1ccc(Cl)c(-c2cc(C(=O)Nc3ccc(F)cc3)[nH]n2)c1	i	12.4	i	i	i
O=C1N[C@@H](Cc2ccccc2)C(=O)N2[C@@H]1C[C@]1(Br)c3ccccc3N(S(=O)(=O)c3ccccc3)[C@H]21	i	i	i	i	i
COc1ccc(C2=Nc3ccccc3C2(O)CCN2C(=O)c3ccccc3C2=O)cc1 (stereo not drawn)	i	10.5	i	i	i
COc1ccc2nc(SCC(N)=O)[nH]c2c1	i	i	i	i	i
Cc1occc1C(=O)Nc1cc(C(C)(C)C)on1	i	12.3	i	4.2	i
O=S(=O)(Nc1ccc(C(O)(C(F)(F)F)C(F)(F)F)cc1)c1cccs1	i	i	i	nt	nt
COc1cccc(OCc2ccc(Cn3nc(NC(=O)NCCc4ccc(OC)c(OC)c4)c4ccccc43)cc2)c1	2.2	i	5.8	i	i
Cc1ccc(-n2c(SCc3c(Cl)cccc3Cl)nnc2-c2ccco2)cc1	i	i	i	i	i
